Screens deposited in PubChem by Johns Hopkins Ion Channel Center.
This is a sample that favours compounds with a hit; in the whole collection about 1.6% have one here.
KCNQ2 pot – potentiators of rat KCNQ2 potassium channel. O88943. CHO-K1 KCNQ2, FluxOR thallium flux fluorescence; hits give high values. B-score at 10 µM. 310,000 compounds, 0.54% hits;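 active = fluorescence ratio B-score at least 3 SD of library B-scores, with initial fluorescence B-score within 3 of them, cut at about 5.3 in these data; same plate scores as AID 2156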;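 also: B-score of peak minus minimum over baseline fluorescence ratio after K+ and Tl+ stimulus; positive B-score means potentiation of KCNQ2 with more thallium influx and brighter signal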
KCNQ2 block – KCNQ2 (rat) channel inhibition. CHO-K1 KCNQ2, FluxOR thallium flux, 20 min; hits give low values. B-score at 10 µM. 310,000 compounds, 1.1% hits. AID 2156;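 active = fluorescence ratio B-score at most minus 3 library SDs, with starting brightness B-score within 2 library SDs, cut at about -5.5 in these data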
Large screens that a line does not name were inactive.

O=S(=O)(Nc1ccc(S(=O)(=O)Nc2ncccn2)cc1)c1ccc(Cl)cc1	none
O=S(=O)(c1ccc(Cl)c(NC(=S)Nc2ccccc2N2CCOCC2)c1)N1CCOCC1	none
CN(C)c1ccc(-n2cccc2/C=C/[N+](=O)[O-])cc1	none (no result: KCNQ2 pot)
O=C(COc1cccc(C(F)(F)F)c1)NCC(c1ccco1)N1CCCCC1 (stereo not drawn)	KCNQ2 block -5.6
O=C(OCCOCCN=C1NS(=O)(=O)c2ccccc21)c1ccc(F)cc1	none
Cc1cccc(C=Nc2ccc3c4c(cccc24)CC3)c1O	none (no result: KCNQ2 pot)
OCc1cn(-c2ccccc2)nc1-c1ccc(-c2nn(-c3ccccc3)cc2CO)cc1	none
COc1ccccc1C(=O)NC(=O)COC(=O)c1ccc([N+](=O)[O-])cc1Cl	none
Cc1ccc(F)cc1NC(=O)CSc1nnc(CNC(=O)c2ccco2)n1C	none
Cc1ccc(-n2c(SCC(=O)Nc3ccc4c5c(cccc35)CC4)nc(O)c(C)c2=O)cc1	KCNQ2 pot 7
Cc1ccc(S(=O)(=O)N2Cc3ccccc3CC2C(=O)Nc2ccc3c(c2)OCO3)cc1 (stereo not drawn)	KCNQ2 block -5.6
COC(=O)c1c(-c2ccc(Br)cc2)csc1NC(=O)Cc1ccc(OC)c(OC)c1	none (no result: KCNQ2 pot)
CS(=O)(=O)c1ccc(Cl)c(NC(=O)COc2ccc3c(c2)CCC3)c1	none (no result: KCNQ2 pot)
CCCN(CCC)C(=O)CC(c1ccccc1)c1cc(C)ccc1O (stereo not drawn)	KCNQ2 block -6
CCN(Cc1ccccc1)C(c1ccc(C)cc1)c1nnnn1C(C)(C)C (stereo not drawn)	KCNQ2 block -10.5
Cc1ccc(-c2csc(NC(=S)NC(=O)c3cccs3)n2)cc1	none
CC(C)c1ccc(O)c(NC(=S)NC(=O)c2ccc3c(c2)OCO3)c1	none (no result: KCNQ2 pot)
CC(C(=O)N1CCOCC1)n1cc([N+](=O)[O-])cn1 (stereo not drawn)	none
CC(C)(C)NC(=O)C(=O)NNC(=O)c1cccc(Br)c1	KCNQ2 pot 6.7
COc1ccc(CNC(=O)C2CCCN(Cc3nc(-c4cccc(C)c4)oc3C)C2)cc1 (stereo not drawn)	KCNQ2 block -6.42
CCN1C(=NCC(C)C)N[C@@H](c2cccc(F)c2)C(C(=O)OC)=C1C	none (no result: KCNQ2 pot)
Cc1ccc2c(c1)N(C(=O)CCC(=O)N1CCN(c3cccc(C)c3C)CC1)CCO2	KCNQ2 block -5.7
CC(C)CCSc1nc(N2CCOCC2)c2c(c1C#N)CC(C)(C)OC2	KCNQ2 block -6.5
O=C(NCCn1cccn1)C1CCC(=O)N(CCc2ccc(Cl)cc2)C1 (stereo not drawn)	none
COc1ccc(-n2nc(C(=O)NCC(=O)NCCN(C)C)c3ccccc3c2=O)cc1	none
COc1ccccc1N1CCN(C2CCCN(C(=O)Cn3cccn3)C2)CC1 (stereo not drawn)	none (no result: KCNQ2 pot)
Cc1cc(Oc2ccc(C)c(Cl)c2)nc(SCC(=O)c2ccccc2)n1	KCNQ2 pot 7
Cc1cc(C)c2c(N=NN3CCOCC3)[nH]nc2n1	none (no result: KCNQ2 pot)
CCCCn1c(N)c(N(CCC(C)C)C(=O)c2oc3ccc(OCC)cc3c2C)c(=O)[nH]c1=O	none (no result: KCNQ2 pot)
O=C(c1cc(-c2cccnc2)nc2ccc(Cl)cc12)N1CCN(S(=O)(=O)c2cccs2)CC1	none (no result: KCNQ2 pot)
CSCCC(NC(=O)c1ccc(Cl)cc1Cl)C(=O)NCc1ccccn1 (stereo not drawn)	none (no result: KCNQ2 pot)
COc1ccc(N2CCN(C(=O)c3oc4ccccc4c3NC(=O)Cc3cccc(OC)c3)CC2)cc1	KCNQ2 block -5.8
CN(Cc1ccccc1)c1ccc(C(CC(N)=O)NC(=O)c2ccc(Br)cc2)cc1[N+](=O)[O-] (stereo not drawn)	none
Cc1ccc2c(c1)N(C(=O)CCC(=O)Nc1ccccc1Br)CC(C)O2 (stereo not drawn)	none (no result: KCNQ2 pot)
Cc1ccc(NC(=O)c2cc(C)nc3ccccc23)c(C)c1	KCNQ2 block -5.9
Cc1cc(NC(=O)CSc2nnc(CNC(=O)c3ccc(C(C)(C)C)cc3)o2)no1	KCNQ2 block -6.43
CCCc1nc2ccccc2c(C(=O)OCC(=O)NCc2ccc3c(c2)OCO3)c1CC	none (no result: KCNQ2 pot)
CC(=O)c1ccc(NC(=O)C(C)OC(=O)c2ccc(NS(=O)(=O)c3ccc(F)c(F)c3)cc2)cc1 (stereo not drawn)	none
O=Cc1[nH]c2ccccc2c1N(C(=O)CCl)c1ccc([N+](=O)[O-])cc1	KCNQ2 block -12
CC(=O)N1c2ccccc2C(C)(c2ccccc2)CC1(C)C (stereo not drawn)	none (no result: KCNQ2 pot)
CN(C)c1ccc(/C=c2/sc3n(c2=O)NC2(c4ccccc4)N(C)C(=O)N(C)C2(c2ccccc2)N=3)cc1 (stereo not drawn)	none
CCC(CC)C1C(C#N)=C(N)Oc2cc(C)oc(=O)c21 (stereo not drawn)	none
CCN(CC(=O)Nc1c(F)cccc1F)C(=O)CCNC(=O)c1ccc([N+](=O)[O-])cc1	none (no result: KCNQ2 pot)
COC(=O)C(Cc1ccccc1)NC(=O)COc1ccc(C(C)(C)C)cc1 (stereo not drawn)	KCNQ2 block -5.6
COc1ccc(Cl)cc1C(=O)Nc1cccnc1Cl	none
O=C(/C=C/c1ccc([N+](=O)[O-])cc1)c1ccco1	KCNQ2 block -7.3
O=C(C(=O)N1CCOCC1)c1cn(CCOc2ccccc2)c2ccccc12	none (no result: KCNQ2 pot)
Cc1onc(-c2ccc3c(c2)OCO3)c1-c1ccc2[nH]ccc2c1	KCNQ2 block -7.89
Cc1cc(C)c(S(=O)(=O)Cc2ccccc2)c(OC(C)C)n1	none (no result: KCNQ2 pot)
NS(=O)(=O)c1ccc(Cl)cc1[N+](=O)[O-]	none (no result: KCNQ2 pot)
O=C(CCC(=O)N1CCOc2ccc(Cl)cc21)NCCCN1CCN(c2ccccc2F)CC1	none
CCOc1ccccc1CN1CCNC(=O)C1CC(=O)NCc1nc(C)cs1 (stereo not drawn)	none
COc1cccc(NC(=O)CCCCCN2C(=O)[C@@H]3Cc4ccccc4CN3C2=O)c1	none (no result: KCNQ2 pot)
